# In PubChem BioAssay (Tox21):
# Inconclusive results are not listed. More than one record can exist for a structure, and the calls need not agree. Active and inactive are the calls of the source. Unless noted, calls follow the shape of the full dose curve.
# Tested on: not listed separately
# Assay: cAMP Responsive Elements (CRE) small molecule antagonists, cell-based qHTS assay (AID 1963591; active = well fitted inhibition curve with a large enough effect in the signal ratio in the repeat runs, not every such curve was filed as active; the % refers to the signal ratio)
# Conditions: CRE-bla HEK293T, beta-lactamase FRET ratio; series mostly up to 92.4 µM; activity change, negative = inhibition: at the top concentration
# How it was run: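 Beta-lactamase reporter read by FRET substrate (LiveBLAzer B/G) after 2 h at room temperature. CRE-bla HEK293T cells had received compound plus 0.25 uM (final) NKH477 for 3 h at 37 °C.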
# % is scaled to controls: 0 for no effect and ±100 for the full control effect.
SMILES,Potency,"activity change, negative = inhibition"
O=C(O)c1cc(O)c(O)c(O)c1,inactive,
NCCc1ccc(O)c(O)c1,inactive,
O=C(O)c1ccc(CO)o1,,1.28% (inactive)
O=C(O)CSCC(=O)NC1CCSC1=O (centres undefined),,-3.01% [at 42.4 µM] (inactive)

# Molecular target: Beta-2 adrenergic receptor (Homo sapiens) (UniProt P07550)
# Assay: Adrenergic beta2 receptor (ADRB2) small molecule antagonists, cell-based qHTS assay (AID 1963592); also: nearly all actives have a fitted effect of over 50% in size; also: potency is read from the fitted curve at half-maximal effect
# Conditions: CHO-ADRB2 cells, isoproterenol-stimulated cAMP HTRF ratio, 0.5 h; series mostly up to 92.4 µM; activity change, negative = inhibition: at the top concentration
# How it was run: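 Cells (CHO, stable ADRB2 overexpression) incubated 18-20hr at 37C; compounds added from DMSO; agonist mix (1nM isoproterenol, 100uM IBMX, 25uM Ro-20-1724) added; 0.5hr RT; d2-cAMP and anti-cAMP-cryptate added; 1hr RT; 665/615 nm read.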
# Beta-2 adrenergic receptor (Homo sapiens), sequence (P07550 whole entry, looked up): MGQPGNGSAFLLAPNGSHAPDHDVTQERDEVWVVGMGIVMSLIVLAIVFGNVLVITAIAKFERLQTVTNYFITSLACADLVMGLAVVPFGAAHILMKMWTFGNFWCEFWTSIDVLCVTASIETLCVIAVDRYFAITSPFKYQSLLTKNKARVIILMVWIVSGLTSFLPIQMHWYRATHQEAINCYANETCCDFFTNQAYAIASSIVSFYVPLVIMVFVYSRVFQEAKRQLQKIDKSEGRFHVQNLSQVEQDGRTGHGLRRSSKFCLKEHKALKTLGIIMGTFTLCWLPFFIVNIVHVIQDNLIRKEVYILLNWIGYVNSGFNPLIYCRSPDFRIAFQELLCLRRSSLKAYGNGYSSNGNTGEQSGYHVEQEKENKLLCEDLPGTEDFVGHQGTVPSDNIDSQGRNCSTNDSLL
SMILES,"activity change, negative = inhibition",Potency
Cc1cc(CCC(=O)OCCOCCOCCOC(=O)CCc2cc(C)c(O)c(C(C)(C)C)c2)cc(C(C)(C)C)c1O,-0.289% (inactive),
COCCCOc1ccnc(CS(=O)c2nc3ccccc3[nH]2)c1C (centres undefined),,inactive
CC(C)(c1ccc(O)cc1)c1ccc(O)cc1,-16.6% (inactive),
C[Si](C)O[Si](C)(C)O[Si](C)(C)O[Si](C)C,-0.774% (inactive),
C[C@H]1C[C@H](O)c2ccsc2S1(=O)=O,8.82% [at 42.5 µM] (inactive),
CC1=CCC(C(C)(C)O)CC1 (centres undefined),,inactive
CCC(C)=O,1.55% (inactive),
N=c1nc(N2CCCCC2)cc(N)n1O,5.54% [at 42.5 µM] (inactive),
CC(C)CCCC(C)N (centres undefined),-13.3% [at 42.5 µM] (inactive),
COc1ccc2c(c1)CCCC2=O,4.2% [at 42.5 µM] (inactive),
CC1=CCC(O)(C(C)C)CC1 (centres undefined),-1.97% (inactive),
CCCCCCCC(=O)[O-].CCCCCCCC(=O)[O-].[Zn+2],0.92% [at 42.5 µM] (inactive),
Nc1nc(N)c2nc(-c3ccccc3)c(N)nc2n1,,inactive
COC(=O)c1ccccc1C(=O)c1ccc(OCCN2CCCCC2)cc1,0.847% [at 42.5 µM] (inactive),
c1coc(CNc2ncnc3nc[nH]c23)c1,-19.9% (inactive),
CC1=C(O)C(=O)C(C)O1 (centres undefined),0.98% (inactive),
Cc1[nH]cnc1-c1ccc(Cl)cc1,-8.67% [at 42.5 µM] (inactive),
C1CCCC1,12% (inactive),

SMILES,"activity change, negative = inhibition",Potency
CCCC(=O)CC,-5.46% (inactive),
Oc1ccc(Cl)cc1Sc1cc(Cl)ccc1O,,68.5 µM (active) and inactive
CCOCOCC,-1.02% (inactive),
CCCC1O[C@@H]2C[C@H]3[C@@H]4CCC5=CC(=O)C=C[C@]5(C)[C@H]4[C@@H](O)C[C@]3(C)[C@]2(C(=O)CO)O1 (some centres undefined),,inactive
C1C[C@@H]2[C@H]3CC[C@H](C3)[C@@H]2C1,0.786% (inactive),
CC(C)C(=O)c1ccccc1,-1.02% (inactive),
Cc1nc2ccccc2s1,0.617% (inactive),
COCCOCCOCCOCCOCCO,-0.321% (inactive),
O=C(O)c1cc(-c2ccccc2)nc2ccccc12,,inactive
COc1cc(C(=S)N2CCOCC2)ccc1O,6.55% [at 42.5 µM] (inactive),
O=C(O)CCCCCCCCCCCC(=O)O,,inactive
O=S(=O)(O)c1cccc2ccccc12,0.211% (inactive),
COC(=O)CCCCC(=O)O,-16.7% (inactive),
CN(CCOc1ccc(CC2SC(=O)NC2=O)cc1)c1ccccn1 (centres undefined),,inactive
O=C(CCNNC(=O)c1ccncc1)NCc1ccccc1,12% [at 42.5 µM] (inactive),
NCCc1ccc(O)c(O)c1,,inactive
O=C(O)CSCC(=O)NC1CCSC1=O (centres undefined),0.0062% [at 42.5 µM] (inactive),
